Test results taken from the supplement of paper PMC9023506.
Where a name gives a salt, the structure may show the parent alone.

tested on: Danio rerio larvae (5 dpf); experiment: optomotor response to blue moving lines, difference vs DMSO (percentage points (treated minus DMSO)); higher = more of the behaviour than the DMSO vehicle control; settings: 10 µM; exposure time: 3 h pre-incubation + 3 h imaging
Method: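 5-dpf wild-type zebrafish larvae were imaged in 96-well plates. They were treated with 190 Tocris FDA-approved drugs at 10 µM (1 µl/ml DMSO) for 3 h before and 3 h during imaging at 28.5 °C, 48 larvae per drug. Automated image analysis gave % time moving and optomotor responses. Values are drug group mean minus DMSO vehicle mean (n=844), in percentage points, for 10 behaviours.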

SMILES | optomotor response to blue moving lines
CCOC(=O)C1=C(COCCN)NC(C)=C(C(=O)OC)C1c1ccccc1Cl (stereo not given) [Amlodipine besylate] | 6.74
COC(c1ccccc1)(c1ccccc1)[C@H](Oc1nc(C)cc(C)n1)C(=O)O [Ambrisentan] | -7.26
CN[C@H]1CC[C@@H](c2ccc(Cl)c(Cl)c2)c2ccccc21 [Sertraline hydrochloride] | -9.96
CC(C)n1c(/C=C/C(O)CC(O)CC(=O)O)c(-c2ccc(F)cc2)c2ccccc21 (stereo not given) [Fluvastatin sodium] | -4.94
COc1cc(N)c(Cl)cc1C(=O)NC1CCN(CCCOc2ccc(F)cc2)CC1OC (stereo not given) [Cisapride] | 4.41
COc1cc2nc(N3CCN(C(=O)C4COc5ccccc5O4)CC3)nc(N)c2cc1OC (stereo not given) [Doxazosin mesylate] | -6.52
CN1CC(=O)N2[C@H](c3ccc4c(c3)OCO4)c3[nH]c4ccccc4c3C[C@@H]2C1=O [Tadalafil] | -3.81
CC(=O)O[C@]1(C(C)=O)CC[C@H]2[C@@H]3C=C(C)C4=CC(=O)CC[C@]4(C)[C@H]3CC[C@@]21C [Megestrol Acetate] | -7.55
Cn1cnc([N+](=O)[O-])c1Sc1ncnc2[nH]cnc12 [Azathioprine] | 9.74
CNC(=O)c1cc(Oc2ccc(NC(=O)Nc3ccc(Cl)c(C(F)(F)F)c3)cc2)ccn1 [Sorafenib] | -18.5
O=c1n(CCCN2CCN(c3cccc(Cl)c3)CC2)nc2ccccn12 [Trazodone hydrochloride] | 6.49
CC(=O)Oc1ccccc1C(=O)O [Aspirin] | 2.57
O=C(O)CCCc1ccccc1 [Sodium 4-Phenylbutyrate] | 3.11
NS(=O)(=O)Cc1noc2ccccc12 [Zonisamide] | 3.89
Cc1cc2c(s1)Nc1ccccc1N=C2N1CCN(C)CC1 [Olanzapine] | 16
OCc1cc(C(O)CNCCCCCCOCCCCc2ccccc2)ccc1O (stereo not given) [Salmeterol xinafoate] | -3.67
CC(c1cc2ccccc2s1)N(O)C(N)=O (stereo not given) [Zileuton] | -7.52
CN1CCN2c3ncccc3Cc3ccccc3C2C1 (stereo not given) [Mirtazapine] | -2.95
C[C@@H]1C[C@H]2[C@@H]3CCC4=CC(=O)C=C[C@]4(C)[C@@]3(F)[C@@H](O)C[C@]2(C)[C@@]1(O)C(=O)CO [Dexamethasone] | 2.76
CCc1nc(N)nc(N)c1-c1ccc(Cl)cc1 [Pyrimethamine] | 15.9

SMILES | optomotor response to blue moving lines
Clc1ccc(COC(Cn2ccnc2)c2ccc(Cl)cc2Cl)c(Cl)c1 (stereo not given) [Miconazole nitrate] | -7.42
COc1c(C)c2c(c(O)c1C/C=C(\C)CCC(=O)O)C(=O)OC2 [Mycophenolic acid] | 7
CC1CNc2c(cccc2S(=O)(=O)N[C@@H](CCCNC(=N)N)C(=O)N2CC[C@@H](C)C[C@@H]2C(=O)O)C1 (stereo not given in full) [Argatroban] | 4.3
CN(CCOc1ccc(CC2SC(=O)NC2=O)cc1)c1ccccn1 (stereo not given) [Rosiglitazone] | -12.4
C[C@H](Cc1cc2c(c(C(N)=O)c1)N(CCCO)CC2)NCCOc1ccccc1OCC(F)(F)F [Silodosin] | 15.7
COc1cc2ncnc(Nc3ccc(F)c(Cl)c3)c2cc1OCCCN1CCOCC1 [Iressa] | 5.63
CC#C[C@]1(O)CC[C@H]2[C@@H]3CCC4=CC(=O)CCC4=C3[C@@H](c3ccc(N(C)C)cc3)C[C@@]21C [Mifepristone] | 11
CN(C)CCc1c[nH]c2ccc(Cn3cncn3)cc12 [Rizatriptan benzoate] | 3.13
Nc1nc2c(ncn2COCCO)c(=O)[nH]1 [Acyclovir] | 10.2
CCOc1cc(CC(=O)N[C@@H](CC(C)C)c2ccccc2N2CCCCC2)ccc1C(=O)O [Repaglinide] | -2.55
Cc1cc(C2CCCCC2)n(O)c(=O)c1 [Ciclopirox] | -8.77
CN1CCN(CCCN2c3ccccc3Sc3ccc(Cl)cc32)CC1 [Prochlorperazine dimaleate] | 12.2
CC(=O)S[C@@H]1CC2=CC(=O)CC[C@]2(C)[C@H]2CC[C@@]3(C)[C@@H](CC[C@@]34CCC(=O)O4)[C@H]12 [Spironolactone] | 1.86
COc1cc2nccc(Oc3ccc(NC(=O)C4(C(=O)Nc5ccc(F)cc5)CC4)cc3)c2cc1OC | -8.79
CC(C)OC(=O)C(C)(C)Oc1ccc(C(=O)c2ccc(Cl)cc2)cc1 [Fenofibrate] | 12.7
CCCCCCCN(CC)CCCC(O)c1ccc(NS(C)(=O)=O)cc1 (stereo not given) [Ibutilide hemifumarate] | 12.1
Nc1cc(N2CCCCC2)nc(N)[n+]1[O-] [Minoxidil] | -6.76
Nc1nc(Cl)nc2c1ncn2[C@@H]1O[C@H](CO)[C@@H](O)[C@@H]1F [Clofarabine] | 4.47
CC(C)(C(=O)O)c1ccc(C(O)CCCN2CCC(C(O)(c3ccccc3)c3ccccc3)CC2)cc1 (stereo not given) [Fexofenadine hydrochloride] | 4.47
CC(C)c1nc(N(C)S(C)(=O)=O)nc(-c2ccc(F)cc2)c1/C=C/[C@@H](O)C[C@@H](O)CC(=O)O [Rosuvastatin calcium] | 10.7
